Inconclusive results are not listed. Where a call stands in place of a potency, no number is given. The source made the active and inactive calls. Calls come from the whole dose curve.
experiment: Primary qHTS for inhibitors of SARS-S pseudo-typed particle cell entry (AID 1479145); details: SARS-S pseudotyped particle cell entry, luciferase reporter; series mostly up to 57.1 µM; note: nearly all actives have a fitted effect of over 45% in size; note: potency is the fitted concentration of half-maximal effect

Q: For `Cc1cccc(C)c1NC(=O)C(C)N` (stereo unspecified), which Potency is on record?
A: inactive

Q: For `CCc1cccc2c3c([nH]c12)C(CC)(CC(=O)O)OCC3` (stereo unspecified), which Potency is on record?
A: inactive

Q: With `CCCCOc1ccc(OCCCN2CCOCC2)cc1` as the compound, how does the Potency read?
A: inactive

Q: With `CN(C)CC/C=C1\c2ccccc2Sc2ccc(Cl)cc21` as the compound, how does the Potency read?
A: 10 µM (active)

Q: Which Potency does the source give for `COc1ccc(CN(CCN(C)C)c2ccccn2)cc1` here?
A: inactive

Q: Which Potency does the source give for `Nc1ccc(S(=O)(=O)Nc2cnc3ccccc3n2)cc1` here?
A: inactive

Q: With `CCCc1cc(C(N)=S)ccn1` as the compound, how does the Potency read?
A: inactive

Q: With `C[N+](C)(C)CCOC(=O)CCC(=O)OCC[N+](C)(C)C` as the compound, how does the Potency read?
A: inactive

Q: Which Potency does the source give for `CO[C@]1(NC(=O)CSC(F)F)C(=O)N2C(C(=O)O)=C(CSc3nnnn3CCO)CO[C@H]21` here?
A: inactive

Q: For `CC(=O)OCC(=O)[C@@]1(O)CC[C@H]2[C@@H]3CCC4=CC(=O)C=C[C@]4(C)[C@H]3[C@@H](O)C[C@@]21C`, which Potency is on record?
A: inactive

Q: Which Potency does the source give for `CNC(=O)c1c(I)c(NC(=O)CCCCC(=O)Nc2c(I)c(C(=O)O)c(I)c(C(=O)NC)c2I)c(I)c(C(=O)O)c1I` here?
A: inactive

Q: With `CCOc1cc(N)c(Cl)cc1C(=O)NCC1CN(Cc2ccc(F)cc2)CCO1` (stereo unspecified) as the compound, how does the Potency read?
A: inactive

Q: For `NC1=NCC2c3ccccc3Cc3ccccc3N12` (stereo unspecified), which Potency is on record?
A: inactive

Q: With `CNC(=O)c1cnn(-c2nc(N)c3ncn([C@@H]4O[C@H](CO)[C@@H](O)[C@H]4O)c3n2)c1` as the compound, how does the Potency read?
A: inactive

Q: Which Potency does the source give for `CCOc1ccc2nc(S(N)(=O)=O)sc2c1` here?
A: inactive

Q: Which Potency does the source give for `CCN(CC)CC(=O)Nc1c(C)cccc1C` here?
A: inactive

Q: Which Potency does the source give for `CCCCC/C=C\C/C=C\CCCCCCCC(=O)NC(C)c1ccccc1` (stereo unspecified) here?
A: inactive

Q: Which Potency does the source give for `CC(C)(C)CC(=O)OCC(=O)[C@@]1(O)CC[C@H]2[C@@H]3CCC4=CC(=O)C=C[C@]4(C)[C@H]3[C@@H](O)C[C@@]21C` here?
A: inactive

Q: With `C[C@]12CCC(=O)C=C1[C@@H]1C[C@@H]1[C@H]1[C@@H]3[C@@H]4C[C@@H]4[C@@]4(CCC(=O)O4)[C@@]3(C)CC[C@@H]12` as the compound, how does the Potency read?
A: inactive

Q: Which Potency does the source give for `Cc1[nH]c(=O)c(C#N)cc1-c1ccc2nccn2c1` here?
A: inactive

Q: Which Potency does the source give for `C#C[C@]1(O)CC[C@H]2[C@@H]3[C@H](C)CC4=C(CCC(=O)C4)[C@H]3CC[C@@]21C` here?
A: inactive

experiment: Primary qHTS for Huh7 cytotoxicity: counterscreen for inhibitors of MERS-S pseudotyped particle cell entry (AID 1479147); details: cell viability read-out; series mostly up to 57.1 µM

Q: For `O=C1c2cccc(O)c2C(=O)c2c(O)cccc21`, which Potency is on record?
A: inactive

Q: Which Potency does the source give for `CN1CCCN=C1/C=C/c1cccs1` here?
A: inactive

Q: For `Cc1ccc(C(=O)Oc2ccc(C(O)CNC(C)(C)C)cc2OC(=O)c2ccc(C)cc2)cc1` (stereo unspecified), which Potency is on record?
A: inactive

Q: With `CC(C)c1cc2c(cc1S(=O)(=O)O)[C@@]1(C)CCC[C@@](C)(C(=O)O)[C@@H]1CC2` as the compound, how does the Potency read?
A: inactive

Q: Which Potency does the source give for `Oc1ccc(CCNCCCCCCNCCc2ccccc2)cc1O` here?
A: inactive

Q: Which Potency does the source give for `Cn1c(=O)c2c(ncn2C)n(C)c1=O` here?
A: inactive

Q: Which Potency does the source give for `O=C(O)c1cn(-c2ccc(F)cc2)c2cc(N3CCNCC3)c(F)cc2c1=O` here?
A: inactive

Q: With `N[C@H](Cc1c[nH]c2ccccc12)C(=O)O` as the compound, how does the Potency read?
A: inactive

Q: For `CCCSS/C(CCO)=C(\C)N(C=O)Cc1cnc(C)nc1N`, which Potency is on record?
A: inactive

Q: For `CCOC(=O)OC(C)OC(=O)[C@@H]1N2C(=O)[C@@H](NC(=O)[C@H](N)c3ccccc3)[C@H]2SC1(C)C` (stereo partly specified), which Potency is on record?
A: inactive

Q: Which Potency does the source give for `C=Cc1c(C)c2cc3[nH]c(cc4nc(cc5nc(cc1[nH]2)C(C)=C5CCC(=O)O)C(CCC(=O)O)=C4C)c(C)c3C=C` here?
A: inactive

Q: For `CCOc1ccc(NC(C)=O)cc1`, which Potency is on record?
A: inactive

Q: Which Potency does the source give for `CCCCCC1Nc2cc(C(F)(F)F)c(S(N)(=O)=O)cc2S(=O)(=O)N1` (stereo unspecified) here?
A: inactive

Q: Which Potency does the source give for `O=C(O)COC(=O)Cc1ccccc1Nc1c(Cl)cccc1Cl` here?
A: inactive

Q: Which Potency does the source give for `CCCCN(CCN(CCCC)C(=O)N1CCOCC1)C(=O)N1CCOCC1` here?
A: inactive

Q: For `CCNC(=O)NCCCOc1cccc(CN2CCCCC2)c1`, which Potency is on record?
A: inactive

Q: Which Potency does the source give for `Oc1ccc(C(O)CNCCCCCCNCC(O)c2ccc(O)c(O)c2)cc1O` (stereo unspecified) here?
A: inactive

Q: For `CCOC(=O)n1ccn(C)c1=S`, which Potency is on record?
A: inactive

Q: Which Potency does the source give for `CCN1CCN(c2cc(-c3ccc(F)cc3)c3c(n2)CCCCCC3)CC1` here?
A: inactive

Q: With `Cc1cccc(C)c1NC(=O)C(C)N` (stereo unspecified) as the compound, how does the Potency read?
A: inactive

Q: For `CCc1cccc2c3c([nH]c12)C(CC)(CC(=O)O)OCC3` (stereo unspecified), which Potency is on record?
A: inactive

Q: With `CCCCOc1ccc(OCCCN2CCOCC2)cc1` as the compound, how does the Potency read?
A: inactive

Q: Which Potency does the source give for `CN(C)CC/C=C1\c2ccccc2Sc2ccc(Cl)cc21` here?
A: inactive

Q: Which Potency does the source give for `COc1ccc(CN(CCN(C)C)c2ccccn2)cc1` here?
A: inactive

Q: Which Potency does the source give for `Nc1ccc(S(=O)(=O)Nc2cnc3ccccc3n2)cc1` here?
A: inactive

Q: With `CCCc1cc(C(N)=S)ccn1` as the compound, how does the Potency read?
A: inactive

Q: For `C[N+](C)(C)CCOC(=O)CCC(=O)OCC[N+](C)(C)C`, which Potency is on record?
A: inactive

Q: For `CO[C@]1(NC(=O)CSC(F)F)C(=O)N2C(C(=O)O)=C(CSc3nnnn3CCO)CO[C@H]21`, which Potency is on record?
A: inactive

Q: With `CC(=O)OCC(=O)[C@@]1(O)CC[C@H]2[C@@H]3CCC4=CC(=O)C=C[C@]4(C)[C@H]3[C@@H](O)C[C@@]21C` as the compound, how does the Potency read?
A: inactive

Q: Which Potency does the source give for `CNC(=O)c1c(I)c(NC(=O)CCCCC(=O)Nc2c(I)c(C(=O)O)c(I)c(C(=O)NC)c2I)c(I)c(C(=O)O)c1I` here?
A: inactive

Q: Which Potency does the source give for `CCOc1cc(N)c(Cl)cc1C(=O)NCC1CN(Cc2ccc(F)cc2)CCO1` (stereo unspecified) here?
A: inactive

Q: Which Potency does the source give for `NC1=NCC2c3ccccc3Cc3ccccc3N12` (stereo unspecified) here?
A: inactive

Q: Which Potency does the source give for `CNC(=O)c1cnn(-c2nc(N)c3ncn([C@@H]4O[C@H](CO)[C@@H](O)[C@H]4O)c3n2)c1` here?
A: inactive

Q: For `CCOc1ccc2nc(S(N)(=O)=O)sc2c1`, which Potency is on record?
A: inactive

Q: With `CCN(CC)CC(=O)Nc1c(C)cccc1C` as the compound, how does the Potency read?
A: inactive

Q: With `CCCCC/C=C\C/C=C\CCCCCCCC(=O)NC(C)c1ccccc1` (stereo unspecified) as the compound, how does the Potency read?
A: inactive

Q: Which Potency does the source give for `CC(C)(C)CC(=O)OCC(=O)[C@@]1(O)CC[C@H]2[C@@H]3CCC4=CC(=O)C=C[C@]4(C)[C@H]3[C@@H](O)C[C@@]21C` here?
A: inactive

Q: Which Potency does the source give for `C[C@]12CCC(=O)C=C1[C@@H]1C[C@@H]1[C@H]1[C@@H]3[C@@H]4C[C@@H]4[C@@]4(CCC(=O)O4)[C@@]3(C)CC[C@@H]12` here?
A: inactive

Q: For `Cc1[nH]c(=O)c(C#N)cc1-c1ccc2nccn2c1`, which Potency is on record?
A: inactive

Q: With `C#C[C@]1(O)CC[C@H]2[C@@H]3[C@H](C)CC4=C(CCC(=O)C4)[C@H]3CC[C@@]21C` as the compound, how does the Potency read?
A: inactive

Source: PubChem BioAssay (NCATS)
